Pf growth 48h = inhibits P. falciparum growth in the first generation, 48 h; 5.9% of 310,000 active; P. falciparum luciferase growth in erythrocytes, 48 h; Potency, µM (top dose mostly 28.7 µM), usual class: inhibitors
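Luminescence readout; reporter = integrated firefly luciferase in P. falciparum. RBC culture at 2% hematocrit, 0.1% parasitemia final, 37 C/5% CO2; decreased signal taken as growth inhibition.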
HCMV inh = inhibitors of human cytomegalovirus; HFF cells, HCMV-luciferase reporter, 72 h; hits give low values; activity change, negative = inhibition, % at 57.5 µM; 4.5% of 410,000 active; in the data active means activity change below about -60%; inconclusive means no clear call, values can overlap the other calls; inactive means above about -39%
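HFF cells seeded 16 h at 37C, treated with compounds, infected with luciferase-reporter HCMV at MOI 1 PFU/cell; luciferase read at 72 h post infection, normalized to buffer-only and Salinomycin controls.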
Giardia FBPA inh-1 = Giardia lamblia aldolase inhibition; A8B2U2; purified Giardia FBPA; Potency, µM (titrated, usually from 59.6 µM), most hits filed as inhibitors; 0.71% of 290,000 active; AID 2451; further: nearly all actives have a fitted effect of over 55% in size
Target sequence (A8B2U2 whole entry, looked up): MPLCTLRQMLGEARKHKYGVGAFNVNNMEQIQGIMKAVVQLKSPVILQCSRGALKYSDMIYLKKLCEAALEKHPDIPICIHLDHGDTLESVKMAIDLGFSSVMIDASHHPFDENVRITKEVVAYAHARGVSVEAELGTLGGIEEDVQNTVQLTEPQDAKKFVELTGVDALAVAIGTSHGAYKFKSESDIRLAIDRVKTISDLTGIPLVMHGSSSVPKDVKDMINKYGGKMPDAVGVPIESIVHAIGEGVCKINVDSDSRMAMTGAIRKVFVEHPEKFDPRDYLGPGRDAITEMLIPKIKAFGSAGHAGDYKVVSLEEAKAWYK
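Giardia FBPA (40 nM reagent) was preincubated 10 min at RT with compound (up to 57.5 uM final), then substrate plus GAPDH/TPI/NAD/arsenate coupling system with diaphorase/resazurin was added; resorufin fluorescence (525/598 nm) was read after 20 min.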
Sm TGR block = S. mansoni TGR enzyme inhibition; purified TGR, DTNB reduction, TNB absorbance 405 nm; Potency, µM (highest dose often 114 µM), usual class: inhibitors; AID 485364; 3% of 360,000 active; further: nearly all actives have a fitted effect of over 60% in size
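First, TGR (20 nM dispensed) and NADPH were mixed with compound. Second, a 15 min room-temperature incubation followed. Third, further NADPH and then DTNB were added to start the reaction. Finally, TNB absorbance was monitored kinetically.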
Pf growth 96h = P. falciparum growth inhibition at 96 hours | P. falciparum luciferase reporter growth, 96 h | Potency, µM (top dose mostly 28.7 µM), most hits filed as inhibitors | 6.9% of 320,000 active
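96 h incubation, 37 C, 5% CO2, of luciferase-reporter P. falciparum-infected RBCs (2% hematocrit, 0.05% parasitemia final) with test compounds; endpoint luminescence.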
Giardia growth = blocks growth of Giardia lamblia trophozoites | shares compounds with Giardia FBPA inh-1 | AID 2785 | Giardia lamblia trophozoite growth inhibition | 5% of 1,500 active | Potency, µM (top dose mostly 57.5 µM), hits mostly inhibitors;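 further: trophozoites exposed to compound for 48 h at 37 °C; nearly all actives have a fitted effect of over 70% in size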
Mammal cell tox = toxic to mammalian cells in Giardia aldolase counter-screen. Potency, µM (doses to about 57.5 µM), most hits filed as inhibitors. mammalian cell viability counter-screen, qHTS. 4% of 1,500 active. shares compounds with Giardia FBPA inh-1;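 further: Chinese hamster ovary cells used as mammalian cytotoxicity surrogate; viability measured as cellular ATP by luminescence; compound exposure lasted 48 h before reading; nearly all actives have a fitted effect of over 60% in size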
Giardia FBPA inh-2 = confirmation of Giardia fructose-bisphosphate aldolase inhibitors; shares compounds with Giardia FBPA inh-1; purified Giardia aldolase enzyme activity, qHTS; Potency, µM (doses to about 57.5 µM), actives largely listed as inhibitors; 5% of 1,500 active; further: nearly all actives have a fitted effect of over 45% in size
Rabbit aldolase = blocks rabbit muscle aldolase in Giardia aldolase selectivity test. Potency, µM (titrated, usually from 57.5 µM), most hits filed as inhibitors. shares compounds with Giardia FBPA inh-1. Rabbit muscle FBPA enzyme inhibition, selectivity counter-screen. 4% of 1,500 active. AID 2794; further: nearly all actives have a fitted effect of over 60% in size
Target sequence (P00883 whole entry, looked up): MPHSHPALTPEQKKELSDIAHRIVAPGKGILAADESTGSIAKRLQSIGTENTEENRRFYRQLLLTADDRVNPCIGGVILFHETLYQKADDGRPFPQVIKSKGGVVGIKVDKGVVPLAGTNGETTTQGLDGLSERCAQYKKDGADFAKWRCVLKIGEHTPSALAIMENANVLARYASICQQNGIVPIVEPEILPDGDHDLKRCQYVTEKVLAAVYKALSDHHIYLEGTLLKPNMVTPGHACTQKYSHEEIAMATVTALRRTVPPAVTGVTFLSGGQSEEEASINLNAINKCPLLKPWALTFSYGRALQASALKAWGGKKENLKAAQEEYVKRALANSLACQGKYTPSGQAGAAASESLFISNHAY
GAPDH coupling = GAPDH inhibition flagged for Giardia aldolase hits | GAPDH coupling enzyme counterscreen, biochemical, qHTS | shares compounds with Giardia FBPA inh-1 | Potency, µM (titrated, usually from 57.5 µM), actives largely listed as inhibitors | 6% of 1,500 active; further: nearly all actives have a fitted effect of over 55% in size
Hits are given with their value; - = inactive; ? = inconclusive; . = not tested or not shown; [ ] = another dose, or the depositor's remark. Shown are actives, neighbours in structure and some others; about 14% of the full set was active somewhere. Unless noted, the call rests on the fitted dose curve; in most records, active means well fitted curve in the direction sought with a large enough effect; inconclusive means small, poorly fitted or top-dose-only effect, or another doubt; inactive means no such curve, though single readings can be large; an effect the other way counts as inactive or inconclusive.

SMILES | Pf growth 48h | HCMV inh | Giardia FBPA inh-1 | Sm TGR block | Pf growth 96h | Giardia growth | Mammal cell tox | Giardia FBPA inh-2 | Rabbit aldolase | GAPDH coupling
CSc1ccc(S(=O)(=O)NC2CC3CCC2C3)cc1 (centres undefined) | - | - | - | - | ? | . | . | . | . | .
O=[N+]([O-])c1cc(S(=O)(=O)N2CCCC2)ccc1NCCCN1CCOCC1 | - | - | - | - | ? | . | . | . | . | .
O=C(Nc1ccc([N+](=O)[O-])cc1)/C(=C/c1cccc([N+](=O)[O-])c1)NC(=O)C1CCCCC1 | ? | - | - | - | ? | . | . | . | . | .
CC(C)N1CC(C(=O)Nc2ccc(C#N)cc2)CC1=O (centres undefined) | - | - | - | - | - | . | . | . | . | .
c1ccc(-c2nc(-c3ccncc3)n[nH]2)nc1 | - | - | 3.54µM | - | - | - | - | - | - | -
CC(C)Cn1c(N)c(C(=O)CSc2ccccc2)c(=O)n(C)c1=O | - | - | - | - | - | . | . | . | . | .
O=C(CN1CCOCC1)Nc1c2c(nc3ccccc13)N(Cc1ccccc1)CC2 | ? | - | 15.8µM | - | - | ? | - | - | - | -
Cc1cccn2c(CN(C)C3CCOC3)c(C(=O)N3CCCCC3)nc12 (centres undefined) | - | - | - | . | ? | . | . | . | . | .
COc1ccccc1NC(=S)N(Cc1ccc(C)cc1)Cc1ccccn1 | - | - | 17.7µM | - | ? | - | - | - | - | -
Cc1cc(=O)[nH]c(SCC(=O)c2ccc(O)c(O)c2)n1 | ? | - | 8.91µM | 17.8µM | ? | ? | - | ? | - | -
N#Cc1ccccc1S(=O)(=O)N1CCN(CC(O)COc2ccccc2F)CC1 (centres undefined) | - | - | 15.8µM | - | ? | ? | - | - | - | -
O=C(O)c1cc2nccc(-c3ccc(F)cc3)n2n1 | - | ? | 17.7µM | - | - | - | - | - | - | -
CC1(C)C(=O)C=C[C@@]2(C)C1C=C[C@@]1(C)C2CC[C@@]2(C)C(c3ccoc3)OC(=O)C3OC312 (some centres undefined) | . | . | - | . | . | . | . | . | . | .
Cn1c(SCC(=O)c2ccc(O)c(O)c2)nnc1-c1cccs1 | ? | - | 5µM | - | ? | - | - | ? | - | -
O=S(=O)(NCCN1CCN(S(=O)(=O)c2ccccc2F)CC1)c1ccccc1F | . | - | . | . | . | . | . | . | . | .
Cc1ccc([C@@]2(OC(=O)c3ccccc3)C(=O)N(C(=O)OC(C)(C)C)c3ccccc32)cc1 | . | - | . | . | . | . | . | . | . | .
CSc1ccc(S(=O)(=O)N2CCC(C(=O)NCC3CCCO3)CC2)cc1 (centres undefined) | - | - | - | - | - | . | . | . | . | .
CN1CCN(C(=S)NC(=O)c2ccc(-c3ccccc3)cc2)CC1 | - | ? | 17.7µM | - | - | -[10.4 µM] | - | - | - | -
Cc1ccccc1CNC(=O)COc1ccccc1 | - | - | - | - | ? | . | . | . | . | .
O=C(c1n[nH]c2ccccc12)N1CCCCC1 | - | - | - | - | - | . | . | . | . | .
COC(=O)N[C@@H](CCc1ccccc1)[C@]1(C(=O)OC)CCCC1=O | . | . | - | . | . | . | . | . | . | .
CC1(C(=O)NS(=O)(=O)c2cccs2)CCN1C(=O)c1ccco1 (centres undefined) | . | - | . | . | . | . | . | . | . | .
Cc1ccc2c(c1)C1CN(C)CCC1N2C(=S)NC(=O)c1ccc(Br)cc1 (centres undefined) | ? | -62.3 | 15.8µM | - | ? | 8.91µM | - | - | - | -
CC(C)c1ccccc1OCC(O)CN1CCN(S(=O)(=O)c2ccc([N+](=O)[O-])cc2)CC1 (centres undefined) | 3.7µM | - | 17.8µM | - | 2.62µM | 5.62µM | - | - | - | -
COc1ccc(-n2nnnc2SCC(=O)c2ccc(O)c(O)c2)cc1 | ? | - | ? | - | - | - | ? | - | - | -
SMILES | Pf growth 48h | HCMV inh | Giardia FBPA inh-1 | Sm TGR block | Pf growth 96h | Giardia growth | Mammal cell tox | Giardia FBPA inh-2 | Rabbit aldolase | GAPDH coupling
COc1ccc(S(=O)(=O)NCC(c2cccs2)S(=O)(=O)c2ccc(C)cc2)cc1F (centres undefined) | . | - | . | ? | . | . | . | . | . | .
CC(C(=O)N1CCCC1)N1CCN(c2ccccc2O)CC1 (centres undefined) | - | - | - | - | - | . | . | . | . | .
O=S(=O)(c1ccccc1)N1CCN(CC(O)COc2ccc3c(c2)CCC3)CC1 (centres undefined) | . | - | - | - | - | . | . | . | . | .
Fc1ccccc1SCc1nnc(-c2ccccc2Br)o1 | - | - | - | - | - | . | . | . | . | .
CN1CCN(C(=S)NC(=O)c2ccc(Br)cc2)CC1 | - | - | 17.7µM | - | ? | - | - | - | - | -
Cc1ccc(C(=O)N2CCN(c3ccccc3)CC2)cc1S(=O)(=O)N1CCCC1 | ? | ? | - | - | - | . | . | . | . | .
CC(=O)c1ccccc1OC(=O)CCN1C(=O)c2ccccc2C1=O | - | - | - | - | - | . | . | . | . | .
O=C1NC(=O)/C(=C/c2ccc(-c3cc(C(=O)O)ccc3Cl)o2)S1 | - | - | 31.6µM | - | ? | - | - | - | - | -
CC(C)(C)CC(C)(C)NC(=O)C(Nc1ccccc1)c1ccccc1F (centres undefined) | . | - | . | . | . | . | . | . | . | .
O=C(NCc1ccccn1)[C@@H]1CCCN1C(=O)[C@@H]1CCCN1C(=O)c1ccc(Cl)cc1 | . | - | . | . | . | . | . | . | . | .
N#CCC(=O)Nc1ccc(C(=O)OCC(=O)NC2CCCCCC2)cc1 | ? | - | . | - | ? | . | . | . | . | .
CC[C@@H](C)C(C(=O)N1CCN(C(=O)OC(C)(C)C)CC1)n1cc(-c2cn([C@@H](C)C(=O)N3CCN(C(=O)OC(C)(C)C)CC3)nn2)nn1 (some centres undefined) | ? | - | - | - | ? | . | . | . | . | .
CCn1ncc(-c2ccnc3cc(C(=O)O)nn23)c1C | - | - | 15.8µM | - | - | - | - | - | - | -
CCN(CC)C(=O)Cn1c(=O)n(CCCCCC(=O)NCc2ccccc2Cl)c(=O)c2sccc21 | . | - | . | - | . | . | . | . | . | .
CCn1c(CCc2ccccc2)nc2ccccc21 | ? | - | 14.1µM | - | 0.131µM | - | - | - | - | -
O=C(O)c1cc(N2C(=O)C3CC=CCC3C2=O)ccc1NCc1cccnc1 (centres undefined) | . | - | - | - | - | . | . | . | . | .
N=C1/C(=C/c2coc3ccccc3c2=O)C(=O)N=C2SC(c3ccco3)=NN12 | - | . | 15.8µM | 10µM | - | - | - | - | - | -
O=S(=O)(c1ccc(F)cc1)N1CCN(CC(O)COc2ccccc2F)CC1 (centres undefined) | - | ? | 28.2µM | - | - | ? | - | - | - | -
COc1ccc(CCN(Cc2ccccn2)C(=S)Nc2cccc(SC)c2)cc1OC | ? | - | 9.98µM | - | - | - | - | - | - | -
Cc1cc(C)nc(SCC(=O)c2ccc(O)c(O)c2)n1 | ? | - | 11.2µM | - | - | - | - | - | - | -
CCCCN(CC)Cc1ccc(CNC(=S)Nc2c(C)cc(C)cc2C)o1 | ? | - | 12.6µM | ? | - | - | - | - | - | -

Screening results: PubChem BioAssay, National Center for Advancing Translational Sciences (NCATS)
